# Source: PubChem BioAssay (NCATS)
# Results filed as inconclusive are left out. A call without a number means that no potency is given here. Calls of active or inactive are those of the source. Calls come from the whole dose curve; as a rule, active = well fitted cell-killing curve with a large enough effect; inconclusive = small, poorly fitted or top-dose-only effect, or effect the other way; inactive = no such curve, though single readings can be large or run the other way.
# Assay: Quantitative High-Throughput drug screen in 47 multiple myeloma cell lines against the NCATS MIPE library collection: OPM2_DSMZ cell viability assay (AID 1919872); note: nearly all actives have a fitted effect of over 30% in size
# Conditions: OPM2 myeloma viability, CellTiter-Glo ATP luminescence, 48 h; series mostly up to 45.8 µM
# Excerpt: PI: Beverly A. Mock Ph.D.
# Laboratory of Cancer Biology and Genetics,
# Center for Cancer Research, National Cancer Institute,
# National Institute of Health, Bethesda, Maryland
# Drug resistance and disease progression are common in multiple myeloma (MM) patients, underscoring the need for new therapeutic combinations. […] We hypothesized that effective combinations would reduce MYC expression and enhance p16 activity. […] These preclinical data identify potentially useful drug combinations for evaluation in drug-resistant MM and reveal potential mechanisms of combined drug sensitivity.
# Described herein is the primary MIPE qHTS used to cherrypick compounds. Validated compounds were then further tested for potential synergistic activiy.
# [1] Peat TJ, Gaikwad SM, Dubois W, Gyabaah-Kessie N, Zhang S, Gorjifard S, Phyo Z, Andres M, Hughitt VK, Simpson RM, Miller MA, Girvin AT, Taylor A, Williams D, D'Antonio N, Zhang Y, Rajagopalan A, Flietner E, Wilson K, Zhang X, Shinn P, Klumpp-Thomas C, McKnight C, Itkin Z, Chen L, Kazandijian D, Zhang J, Michalowski AM, Simmons JK, Keats J, Thomas CJ, Mock BA. Drug combinations identified by high-throughput screening promote cell cycle transition and upregulate Smad pathways in myeloma. Cancer Lett. 2023 Aug 1;568:216284. doi: 10.1016/j.canlet.2023.216284. Epub 2023 Jun 24. PMID: 37356470; PMCID: PMC10408729.
# SEQUENCE No. (e.g., 1, 2, 3, etc.); […] (e.g., Cells, Incubation, Reagent, etc.); VALUE and DESCRIPTION.
# 1; Cells; 5 uL; white, solid bottom 1536-well Greiner assay plate.
# 2; Compounds; 23 nL; Kalypsis pin tool (Wako USA) equipped with a 1536-well pin head to transfer to the assay plates.
# 3; Incubation; 48 hours; 37C incubation.
# 4; Reagent;5uL; CellTiter Glo (Promega).
# 5; Detector; 425V; Luminescence; Viewlux PerkinElmer.
# NOTES (numbers refer to Sequence numbers above)
# 1. The cell-based screening methods employed in this study were like those previously published. Briefly, the corresponding myeloma cell lines were screened in 1,536-well plates with 500 cells, 5-uL per well for inhibition of cell viability (assessed by measuring ATP levels with CellTiterGlo).
# 2. NCATS MIPE 4.0 library of approved and investigational drugs were added using the Kalypsis pin tool. Wells treated with DMSO only for 100% viability and media only wells for 0% viability were used as controls.
# 3. The assay plates were covered and incubated for 48 hours in a 37C, 5% CO2 incubator with controlled humidity.
# 4. After 48 hours, CellTilter-GloTM luminescent substrate mix (Promega) reagent was added to the assay plate and plates we incubated for 5 min at room temperature.
# 5. Signal was measured as median relative luminescence units on a ViewLux (PerkinElmer) multiplate reader.
# [1] Heske CM, Davis MI, Baumgart JT, Wilson K, Gormally MV, Chen L, Zhang X, Ceribelli M, Duveau DY, Guha R, Ferrer M, Arnaldez FI, Ji J, Tran HL, Zhang Y, Mendoza A, Helman LJ, Thomas CJ. Matrix Screen Identifies Synergistic Combination of PARP Inhibitors and Nicotinamide Phosphoribosyltransferase (NAMPT) Inhibitors in Ewing Sarcoma. Clin Cancer Res. 2017 Dec 1;23(23):7301-7311. doi: 10.1158/1078-0432.CCR-17-1121. Epub 2017 Sep 12. PMID: 28899971; PMCID: PMC6636827.
# Potency is the fitted concentration of half-maximal effect.
row,Compound,Potency
1,CC(C(=O)O)c1cccc(C(=O)c2ccccc2)c1 (stereo not given),inactive
2,CN1CCN(C2=Nc3cc(Cl)ccc3Nc3ccccc32)CC1,inactive
3,Cn1c(=O)c2c(ncn2C)n(C)c1=O,inactive
4,O=C1c2c(O)ccc(O)c2C(=O)c2c(NCCNCCO)ccc(NCCNCCO)c21,3.32 µM (active)
5,CN1CCN(CCCN2c3ccccc3Sc3ccc(Cl)cc32)CC1,inactive
6,CN(CCOc1ccc(NS(C)(=O)=O)cc1)CCc1ccc(NS(C)(=O)=O)cc1,inactive
7,CN(C)C(=N)N=C(N)N,inactive
8,CC[N+](CC)(CC)CCOc1cccc(OCC[N+](CC)(CC)CC)c1OCC[N+](CC)(CC)CC,0.118 µM (active)
9,Cc1cnc(C(=O)NCCc2ccc(S(=O)(=O)NC(=O)NC3CCCCC3)cc2)cn1,inactive
10,CN1C(C(=O)Nc2ccccn2)=C(O)c2ccccc2S1(=O)=O,inactive
11,COC(=O)Nc1nc2ccc(C(=O)c3cccs3)cc2[nH]1,0.0118 µM (active)
12,N[C@@H](Cc1c[nH]c2ccc(O)cc12)C(=O)O,inactive
13,CC(C)Cc1ccc(C(C)C(=O)O)cc1 (stereo not given),inactive
14,O=c1c(-c2ccc(O)cc2)coc2cc(O)cc(O)c12,inactive
15,CN(C)c1nc(N(C)C)nc(N(C)C)n1,inactive
16,CCCNCC(O)COc1ccccc1C(=O)CCc1ccccc1 (stereo not given),inactive
17,CC1(C)O[C@H]2CC(=O)OC[C@]23[C@H]2CC[C@@]4(C)[C@H](c5ccoc5)OC(=O)[C@H]5O[C@]54[C@]2(C)C(=O)C[C@@H]13,inactive
18,Nc1nc2c(ncn2COC(CO)CO)c(=O)[nH]1,23.5 µM (active)
19,COc1cc2nc(N3CCN(C(=O)C4COc5ccccc5O4)CC3)nc(N)c2cc1OC (stereo not given),inactive
20,Clc1ccc2nsnc2c1NC1=NCCN1,inactive

row,Compound,Potency
1,NC(CO)C(=O)NNCc1ccc(O)c(O)c1O (stereo not given),18.7 µM (active)
2,CNCCCC12CCC(c3ccccc31)c1ccccc12,23.5 µM (active)
3,COc1cc2c(c(OC)c1OC)-c1ccc(OC)c(=O)cc1[C@@H](NC(C)=O)CC2,inactive
4,Nc1ccn([C@H]2CC[C@@H](CO)O2)c(=O)n1,inactive
5,COc1ccccc1OCCNCC(O)COc1cccc2[nH]c3ccccc3c12 (stereo not given),inactive
6,O=C(CCCN1CCC(O)(c2ccc(Cl)cc2)CC1)c1ccc(F)cc1,inactive
7,CCN1CCCC1CNC(=O)c1cc(S(=O)(=O)CC)c(N)cc1OC (stereo not given),inactive
8,O=C(c1ccc(F)cc1)C1CCN(CCn2c(=O)[nH]c3ccccc3c2=O)CC1,inactive
9,C[C@](N)(Cc1ccc(O)c(O)c1)C(=O)O,7.43 µM (active)
10,CC1(CN2CCC(n3c(=O)[nH]c4ccccc43)CC2)OCc2ccccc2-n2cccc21 (stereo not given),inactive
11,CC(C)C(=O)Nc1ccc([N+](=O)[O-])c(C(F)(F)F)c1,inactive
12,Cc1cn([C@H]2C[C@H](N=[N+]=[N-])[C@@H](CO)O2)c(=O)[nH]c1=O,inactive
13,COc1ccc2c(c1)c(CC(=O)O)c(C)n2C(=O)c1ccc(Cl)cc1,inactive
14,Cn1cnc2c1c(=O)[nH]c(=O)n2C,20.9 µM (active)
15,NC(=O)OCC(COC(N)=O)c1ccccc1,inactive
16,CN1C2CCC1CC(OC(=O)C(CO)c1ccccc1)C2 (stereo not given),inactive
17,Cc1ccccc1N1C(=O)c2cc(S(N)(=O)=O)c(Cl)cc2NC1C (stereo not given),inactive
18,COc1nc(C)nc(Cl)c1NC1=NCCN1,inactive
19,NCCCCCC(=O)O,inactive
20,NC12CC3CC(CC(C3)C1)C2,inactive
